High-throughput results: PubChem, National Center for Advancing Translational Sciences (NCATS)
Pf growth 96h – inhibits malaria parasite growth, 96 h; 320,000 tested, 6.9% active; P. falciparum luciferase reporter growth, 96 h; Potency, µM (top dose mostly 28.7 µM), hits mostly inhibitors
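Infected RBCs, 2% Hct / 0.05% parasitemia final; luciferase-reporter P. falciparum; cpd 96 h, 37 C, 5% CO2; luciferase detection reagent; luminescence.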
Pf growth 48h – P. falciparum growth inhibition at 48 hours (one generation); P. falciparum luciferase growth in erythrocytes, 48 h; Potency, µM (titrated, usually from 28.7 µM), hits mostly inhibitors; 310,000 tested, 5.9% active
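Here the parasites carry a stable luciferase gene and grow inside erythrocytes in Albumax-based RPMI medium with compound for one erythrocytic cycle. Activity is scored as loss of luminescent signal.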
HCMV antiviral – human cytomegalovirus inhibition; HFF cells, HCMV-luciferase reporter, 72 h; active compounds read low; activity change, negative = inhibition, % at 57.5 µM; 410,000 tested, 4.5% active; AID 1259415; in the data active = activity change below about -60%; inconclusive = no clear call, values can overlap the other calls; inactive = above about -39%
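After 16 h attachment at 37C, HFF cells received test compound and HCMV-luciferase (1 PFU/cell); reporter luminescence read 72 h later, data normalized against buffer-only and known inhibitor Salinomycin.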
Shiga inhibitor – Shiga toxin inhibition | Vero cells, Shiga toxin protein synthesis inhibition reporter | 290,000 tested, 9.2% active | AID 2315 | inhibition, % at 38.7 µM; in the data active = inhibition mostly above about 28%, no sharp cut-off; inactive = mostly below about 43%
Cycloheximide cs – counter-screen hit for Shiga toxin inhibitors, cycloheximide. cell reporter, cycloheximide protein synthesis inhibition counterscreen. max response, %. 300,000 tested, 12% active. AID 2314; in the data active = max response mostly above about 13%, no sharp cut-off; inactive = mostly below about 14%; note: read at 38.3 µM for the half of the compounds with a filed dose
Hits are given with their value. Compounds with a hit are over-represented: about 20% of the library has one in this group of screens. Unless noted, calls come from the whole dose curve; as a rule, active = well fitted inhibition curve with a large enough effect; inconclusive = small, poorly fitted or top-dose-only effect, or another doubt; inactive = no such curve, though single readings can be large or run the other way.

Results for CCCCCCn1c2c(c(=N)c3c1CCC3)CCC2 ?
Pf growth 96h: inactive; Pf growth 48h: 0.21µM; HCMV antiviral: -104; Shiga inhibitor: inactive; Cycloheximide cs: inactive

How did CN(C)c1ccc(S(=O)(=O)N2CCCCC2)cc1NC(=O)CCNC(=O)c1ccco1 do in these assays?
Pf growth 96h: inconclusive; Pf growth 48h: 11.7µM; HCMV antiviral: inactive

How did Cc1ccc(S(=O)(=O)CCC(=O)OCc2nnc(-c3ccccc3)o2)cc1 do in these assays?
HCMV antiviral: inactive

What do the screens show for `CCCCCCn1c(=O)c(C(=O)Nc2ncccc2O)c(O)c2ccccc21`?
Pf growth 96h: inactive; Pf growth 48h: inactive; HCMV antiviral: -73; Cycloheximide cs: inactive

What do the screens show for `COc1ccc(C(C#N)N2CCCCCC2)cc1OC` (stereo not given)?
Pf growth 96h: inactive; Pf growth 48h: inactive; HCMV antiviral: inactive; Shiga inhibitor: inactive; Cycloheximide cs: inactive

How did O=C(Nc1ccc2c(c1)OCCO2)NC1CCCCC1 do in these assays?
Pf growth 96h: inconclusive; Pf growth 48h: inactive; HCMV antiviral: inactive; Shiga inhibitor: 53; Cycloheximide cs: 44

Results for Cc1ccc(Nc2nc3nonc3[nH]c2=O)cc1C ?
Pf growth 96h: 5.2µM; Pf growth 48h: inactive; HCMV antiviral: inactive; Shiga inhibitor: 108; Cycloheximide cs: 36

How did COc1cc([N+](=O)[O-])ccc1NC(=O)N1CCN(c2cc(-c3noc(C)n3)ccc2C)CC1 do in these assays?
HCMV antiviral: inactive

How did Oc1ccc(-c2sc(Nc3ccccc3)n[n+]2-c2ccc(F)cc2)cc1 do in these assays?
Pf growth 96h: inactive; Pf growth 48h: inactive; HCMV antiviral: inconclusive; Shiga inhibitor: inactive; Cycloheximide cs: inactive

How did Cc1ccc(Cl)cc1Nc1nc(-c2sc(NC(=O)c3ccccc3)nc2C)cs1 do in these assays?
Pf growth 96h: 2.6µM; Pf growth 48h: 2.1µM; Shiga inhibitor: inactive; Cycloheximide cs: inactive

How did CCSc1nnc(NC(=O)/C=C/c2ccco2)s1 do in these assays?
Pf growth 96h: inconclusive; Pf growth 48h: inactive; HCMV antiviral: inactive; Shiga inhibitor: 116.7; Cycloheximide cs: 30.1

How did COc1ccc(S(=O)(=O)N2CC3CC(C2)c2cccc(=O)n2C3)cc1 (stereo not given) do in these assays?
Pf growth 96h: inactive; Pf growth 48h: inactive; HCMV antiviral: -65; Shiga inhibitor: inactive; Cycloheximide cs: inactive

What do the screens show for `COC(=O)C1=C(c2cccc(C#N)c2)C[C@@H]2CC[C@H]1N2C(=O)NCc1ccc(F)cc1`?
Pf growth 96h: inactive; Pf growth 48h: inconclusive; HCMV antiviral: inactive

How did O=C(COC(=O)c1ccccc1Cc1ccccc1)Nc1ccc(SC(F)F)cc1 do in these assays?
Pf growth 96h: inconclusive; Pf growth 48h: inconclusive; HCMV antiviral: inactive; Shiga inhibitor: 129; Cycloheximide cs: 54

How did COc1ccc(-c2nnc3sc(CCN4C(=O)c5ccccc5C4=O)nn23)cc1 do in these assays?
Pf growth 96h: inconclusive; Pf growth 48h: 5.22µM; HCMV antiviral: inactive; Shiga inhibitor: inactive; Cycloheximide cs: inactive

Results for O=C(Nc1ccc(Cl)c(S(=O)(=O)N2CCOCC2)c1)C1=NN(c2ccccc2)C(=O)CC1 ?
HCMV antiviral: inactive

Results for Clc1ccc(/C=N/Nc2ncnc3nc[nH]c23)cc1 ?
Pf growth 96h: 12µM; Pf growth 48h: inconclusive; HCMV antiviral: inactive; Shiga inhibitor: inactive; Cycloheximide cs: 39

What do the screens show for `CCc1cccc(C)c1NC(=O)CN1C(=O)NC(C)(CCC(C)C)C1=O` (stereo not given)?
HCMV antiviral: inactive

What do the screens show for `O=C(Cn1cc(SCc2ccc(Cl)cc2)c2ccccc21)N1CCCC1`?
HCMV antiviral: inactive

What do the screens show for `CCCn1c(SCC(=O)NC2CCCCC2)nnc1-c1ccco1`?
Pf growth 96h: inactive; Pf growth 48h: inactive; HCMV antiviral: inactive; Shiga inhibitor: inactive; Cycloheximide cs: inactive

Results for Cc1ccc(CCNC(=O)c2cccc(NC3=NC4CS(=O)(=O)CC4S3)c2)cc1 (stereo not given) ?
Pf growth 96h: inactive; Pf growth 48h: inactive; HCMV antiviral: inconclusive; Shiga inhibitor: inactive; Cycloheximide cs: inactive

Results for CS(=O)(=O)N(CC(=O)N1CCOCC1)Cc1ccc(Cl)cc1 ?
Pf growth 96h: 7.4µM; Pf growth 48h: inactive; HCMV antiviral: inactive; Shiga inhibitor: inactive; Cycloheximide cs: inactive

How did CCCN(CCC)CCNC(=O)C1CCCN(S(=O)(=O)c2cccc3nsnc23)C1 (stereo not given) do in these assays?
HCMV antiviral: inactive

Results for O=C(Nc1ccc(Oc2ccccc2)cc1)c1ccc(Cn2c(=O)[nH]c3ccsc3c2=O)cc1 ?
Pf growth 96h: 13µM; Pf growth 48h: inactive; HCMV antiviral: inactive; Shiga inhibitor: inactive; Cycloheximide cs: inactive

Results for CC(NC(=O)c1cc2ccccc2oc1=O)c1ccccc1 (stereo not given) ?
Pf growth 96h: 11.7µM; Pf growth 48h: inactive; HCMV antiviral: inactive; Shiga inhibitor: 47.1; Cycloheximide cs: 19.6

Results for Cc1cc(C(=O)NCCc2ccc(S(N)(=O)=O)cc2)no1 ?
Pf growth 96h: inactive; Pf growth 48h: inactive; HCMV antiviral: inactive; Shiga inhibitor: inactive; Cycloheximide cs: inactive

What do the screens show for `CN(CCc1ccccn1)C(=O)Nc1ccc(Cl)cc1`?
Pf growth 96h: inactive; Pf growth 48h: inactive; HCMV antiviral: inactive; Shiga inhibitor: inactive; Cycloheximide cs: 32

What do the screens show for `CCCCCC(=O)N/N=C/c1ccco1`?
Pf growth 96h: 13µM; Pf growth 48h: inactive; HCMV antiviral: inactive; Shiga inhibitor: inactive; Cycloheximide cs: inactive

What do the screens show for `CCOC(=O)c1c(SCC(=O)Nc2nc3ccccc3s2)nc(=O)[nH]c1C`?
HCMV antiviral: inactive

Results for COc1ccc(C(=O)CN2C(=O)NC3(CCCc4ccccc43)C2=O)c(OC)c1 (stereo not given) ?
Pf growth 96h: inconclusive; Pf growth 48h: inconclusive; HCMV antiviral: inactive; Shiga inhibitor: inactive; Cycloheximide cs: inactive

What do the screens show for `Cn1c(=O)oc2cc(S(=O)(=O)N3CCCC(C(=O)NCc4ccccc4Cl)C3)ccc21` (stereo not given)?
HCMV antiviral: inactive

Results for Cc1cccc(C(=O)NCCNC(=O)c2ccco2)c1 ?
Pf growth 96h: inactive; Pf growth 48h: inactive; HCMV antiviral: inactive; Shiga inhibitor: inactive; Cycloheximide cs: inactive

Results for O=C(/C=C/c1ccco1)Nc1cccc(NC(=O)/C=C/c2ccco2)n1 ?
Pf growth 96h: inactive; Pf growth 48h: inactive; HCMV antiviral: inactive; Shiga inhibitor: 102.5; Cycloheximide cs: 33.2
